Data published in PubChem BioAssay.
For some assays here: Potency and affinity values are given separately. Active and inactive are the calls of the source.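 Rule for the calls, unless noted: active = primary screen hit whose fluorescence ratio, in both repeats, exceeds the weak agonist control mean by 3 SD; inactive = the rest.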

Columns and labels:
[1] = system: TRPC4 beta (transient receptor potential cation channel C4), mouse; assay: activators of mouse TRPC4 channel, confirmation, cell-based, Fluo4 calcium, HEK293 TRPC4beta/mu-opioid, duplicates, 10 µM (AID 2426;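 active = fluorescence ratio normalized to control raised more than 50% in primary screen plus both repeat runs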;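 for activation: percent rise of integrated ratio over buffer wells lacking compound which define 0%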); conditions: Fluo4 calcium fluorescence, at 10 µM; stronger effect = higher value
[2] = system: transient receptor potential cation channel C4 beta (TRPC4), mouse; assay: activators of mouse TRPC4 channel, confirmation, cell-based, second round, Fluo4, HEK293 TRPC4beta/mu-opioid, 1 µM (AID 2461;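 active = primary screen active and over 50% activation in each of two duplicate runs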); conditions: Fluo4 calcium fluorescence, at 1 µM; stronger effect = higher value
[3] = system: TRPC4 (transient receptor potential cation channel C4 beta), mouse; assay: positive allosteric modulators of mouse TRPC4, confirmation, cell-based, second round, Fluo-4, HEK293 TRPC4beta/mu-opioid, 1 µM (AID 2554); conditions: DAMGO EC20, Fluo-4 calcium flux, at 1 µM; stronger effect = higher value
[4] = system: TRPC4 beta (transient receptor potential cation channel C4), mouse; assay: positive allosteric modulators of mouse TRPC4, confirmation, cell-based, Fluo-4, HEK293 TRPC4beta/mu-opioid (AID 2555;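 active = primary screen hit whose calcium fluorescence ratio, in both repeats, exceeds the weak agonist control mean by 3 SD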); conditions: DAMGO EC20, Fluo-4 calcium flux, at 10 µM; stronger effect = higher value
[5] = target: Short transient receptor potential channel 4 (Mus musculus) (UniProt Q9QUQ5); assay: inhibitors of mouse TRPC4 channel, confirmation, cell-based, Fluo4, HEK293 TRPC4beta/mu-opioid (AID 2636;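 active = calcium signal cut by more than 3 SD below the full-agonist control yet still positive, in both repeats and the earlier primary screen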); conditions: DAMGO, Fluo4 calcium flux, at 10 µM; stronger effect = higher value
[6] = target: Short transient receptor potential channel 4 (Mus musculus) (UniProt Q9QUQ5); assay: inhibitors of mouse TRPC4 channel, confirmation, cell-based, second round, Fluo4, HEK293 TRPC4beta/mu-opioid, 1 µM (AID 2637;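 active = calcium signal ratio cut to more than 3 SD under the fully stimulated control mean yet still positive, in both repeats and the primary screen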); conditions: Fluo4 calcium flux, DAMGO, at 1 µM; stronger effect = higher value
[7] = target: Short transient receptor potential channel 4 (Mus musculus) (UniProt Q9QUQ5); assay: mouse TRPC4 channel activators, dose response, cell-based, HEK293 TRPC4/mu-opioid, Fluo-4 calcium (AID 434937;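 active = primary screen activator hit with a dose response curve and TRPC4 channel activation at any tested dose; inactive = no activation, no dose response, or not a primary hit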)
[8] = target: Short transient receptor potential channel 4 (Mus musculus) (UniProt Q9QUQ5); assay: TRPC4 positive allosteric modulators, dose response, cell-based, HEK293 TRPC4/mu-opioid, Fluo-4 calcium, EC20 DAMGO (AID 434941;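 active = earlier screen potentiator hit that boosts the TRPC4 ion channel at some dose, with a dose response; inactive = no potentiation, no dose response, or not a prior hit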;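 note: calcium entry triggered by an EC20 dose of DAMGO at the co-expressed mu-opioid receptor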)
[9] = target: Short transient receptor potential channel 4 (Mus musculus) (UniProt Q9QUQ5); assay: mouse TRPC4 channel inhibitors, dose response, cell-based, HEK293 TRPC4/mu-opioid, Fluo-4 calcium (AID 434942;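 active = primary screen inhibitor hit that blocks the TRPC4 channel at some tested dose, yielding a dose curve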)
[10] = target: Short transient receptor potential channel 6 (Mus musculus) (UniProt Q61143); assay: inhibition of mouse TRPC6 channel, confirmation, selectivity assay for TRPC4 inhibitor project, cell-based, HEK293, membrane potential dye, duplicate (AID 434948;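 active = active in primary screen and both duplicates, each dropping signal beyond three positive-control SD with fluorescence still positive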); conditions: HEK293 TRPC6, membrane potential dye fluorescence, at 10 µM, stimulated with maximal-effect acetylcholine; stronger effect = higher value
[11] = target: Short transient receptor potential channel 6 (Mus musculus) (UniProt Q61143); assay: activation of mouse TRPC6 channel, confirmation, selectivity assay for TRPC4 activator project, cell-based, HEK293, membrane potential dye, duplicate (AID 434950;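 active = membrane potential signal rise above negative control mean plus 3 SD in both duplicates, also active in the earlier TRPC4 screen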); conditions: HEK293 TRPC6, membrane potential fluorescence, at 10 µM; stronger effect = higher value
[12] = target: Short transient receptor potential channel 6 (Mus musculus) (UniProt Q61143); assay: TRPC6 potentiation by TRPC4 potentiator hits, confirmation, selectivity assay for TRPC4 potentiator project, HEK293 cells, membrane potential dye, duplicate (AID 434952;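 active = compound raising the membrane signal above positive-control mean plus 3 SD in both repeats, and a primary screen hit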); conditions: HEK293 TRPC6, membrane potential dye fluorescence, at 10 µM, maximal acetylcholine added after compound; stronger effect = higher value
[13] = target: Short transient receptor potential channel 4 (Mus musculus) (UniProt Q9QUQ5); assay: calcium flux activators in TRPC4/5HT1a cells, counter-screen for TRPC4 activator project, cell-based, second counter screen, HEK293 TRPC4/5HT1a, Fluo-4 (AID 434977;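 active = calcium signal rise above buffer-control mean plus 5 SD in both duplicates, and also a hit in the primary screen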;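 for activation: plate controls were assay buffer for no effect and maximal serotonin response for full effect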); conditions: Fluo-4 calcium flux, at 10 µM; stronger effect = higher value
[14] = calcium flux inhibitors in TRPC4/5HT1a cells, confirmation, counter-screen for TRPC4 inhibitor project, cell-based, second counter screen, HEK293 TRPC4/5HT1a, Fluo-4 (AID 434978;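 active = primary screen active whose calcium signal fell more than 3 SD beyond the full-serotonin control mean in both duplicate plates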;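 note: serotonin given first at submaximal then at maximal dose after compound preincubation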); conditions: Fluo-4 calcium flux, at 10 µM, serotonin added to trigger calcium flux; stronger effect = higher value
[15] = system: TRPC4 (mouse), co-expressed with 5HT1a in HEK293; assay: calcium flux potentiators in TRPC4/5HT1a cells, confirmation, counter-screen for TRPC4 potentiator project, cell-based, second counter screen, HEK293 TRPC4/5HT1a, Fluo-4 (AID 434979;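 active = signal rise over 3 SD above mean of control wells given weak agonist, in both repeats and first screen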); conditions: Fluo-4 calcium flux, at 10 µM, serotonin added at its EC20 dose; stronger effect = higher value
[16] = calcium flux activation in mu-opioid HEK293 cells, confirmation, counter-screen for TRPC4 activator project, cell-based, HEK293 mu-opioid receptor line (AID 449723;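 active = hit in primary screen, with calcium signal over 5 SD above buffer well mean in both duplicates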;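 note: counter screen cells carry the mu-opioid receptor alone and lack TRPC4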); conditions: Fluo-4 calcium fluorescence, at 10 µM; stronger effect = higher value
[17] = calcium flux enhancement in mu-opioid HEK293 cells, confirmation, counter-screen for TRPC4 allosteric potentiator project, cell-based, HEK293 mu-opioid receptor line (AID 449724;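 active = calcium signal rise more than 3 SD above the low-dose agonist control mean, in both duplicate plates and the primary screen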); conditions: Fluo-4 calcium flux, at 10 µM, compound added before EC20 DAMGO stimulus; stronger effect = higher value

Sequence of Short transient receptor potential channel 6 (Mus musculus) (Q61143 whole entry, looked up): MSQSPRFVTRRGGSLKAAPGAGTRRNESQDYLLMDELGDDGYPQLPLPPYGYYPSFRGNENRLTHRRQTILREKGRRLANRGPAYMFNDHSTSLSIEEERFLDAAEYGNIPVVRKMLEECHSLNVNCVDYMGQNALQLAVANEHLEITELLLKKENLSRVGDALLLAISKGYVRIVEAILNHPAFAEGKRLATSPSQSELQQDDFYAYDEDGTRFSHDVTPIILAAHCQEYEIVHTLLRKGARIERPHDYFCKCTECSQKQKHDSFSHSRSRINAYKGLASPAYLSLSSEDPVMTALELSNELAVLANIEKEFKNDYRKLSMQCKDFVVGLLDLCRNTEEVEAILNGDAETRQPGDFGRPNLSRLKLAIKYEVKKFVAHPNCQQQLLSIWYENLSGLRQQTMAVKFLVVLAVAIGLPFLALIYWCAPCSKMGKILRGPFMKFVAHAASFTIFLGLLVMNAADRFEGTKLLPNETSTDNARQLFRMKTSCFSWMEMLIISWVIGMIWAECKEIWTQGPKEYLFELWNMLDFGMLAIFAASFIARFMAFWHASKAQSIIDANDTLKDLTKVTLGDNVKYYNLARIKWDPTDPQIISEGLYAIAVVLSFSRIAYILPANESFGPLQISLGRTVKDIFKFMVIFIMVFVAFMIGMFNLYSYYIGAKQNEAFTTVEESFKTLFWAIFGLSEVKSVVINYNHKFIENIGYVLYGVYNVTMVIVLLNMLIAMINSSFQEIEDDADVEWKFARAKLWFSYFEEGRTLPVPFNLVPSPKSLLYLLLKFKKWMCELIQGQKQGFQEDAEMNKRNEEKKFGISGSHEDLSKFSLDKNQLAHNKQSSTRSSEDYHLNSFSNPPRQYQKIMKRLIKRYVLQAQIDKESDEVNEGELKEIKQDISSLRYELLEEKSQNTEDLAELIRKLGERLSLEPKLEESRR
Sequence of Short transient receptor potential channel 4 (Mus musculus) (Q9QUQ5 whole entry, looked up): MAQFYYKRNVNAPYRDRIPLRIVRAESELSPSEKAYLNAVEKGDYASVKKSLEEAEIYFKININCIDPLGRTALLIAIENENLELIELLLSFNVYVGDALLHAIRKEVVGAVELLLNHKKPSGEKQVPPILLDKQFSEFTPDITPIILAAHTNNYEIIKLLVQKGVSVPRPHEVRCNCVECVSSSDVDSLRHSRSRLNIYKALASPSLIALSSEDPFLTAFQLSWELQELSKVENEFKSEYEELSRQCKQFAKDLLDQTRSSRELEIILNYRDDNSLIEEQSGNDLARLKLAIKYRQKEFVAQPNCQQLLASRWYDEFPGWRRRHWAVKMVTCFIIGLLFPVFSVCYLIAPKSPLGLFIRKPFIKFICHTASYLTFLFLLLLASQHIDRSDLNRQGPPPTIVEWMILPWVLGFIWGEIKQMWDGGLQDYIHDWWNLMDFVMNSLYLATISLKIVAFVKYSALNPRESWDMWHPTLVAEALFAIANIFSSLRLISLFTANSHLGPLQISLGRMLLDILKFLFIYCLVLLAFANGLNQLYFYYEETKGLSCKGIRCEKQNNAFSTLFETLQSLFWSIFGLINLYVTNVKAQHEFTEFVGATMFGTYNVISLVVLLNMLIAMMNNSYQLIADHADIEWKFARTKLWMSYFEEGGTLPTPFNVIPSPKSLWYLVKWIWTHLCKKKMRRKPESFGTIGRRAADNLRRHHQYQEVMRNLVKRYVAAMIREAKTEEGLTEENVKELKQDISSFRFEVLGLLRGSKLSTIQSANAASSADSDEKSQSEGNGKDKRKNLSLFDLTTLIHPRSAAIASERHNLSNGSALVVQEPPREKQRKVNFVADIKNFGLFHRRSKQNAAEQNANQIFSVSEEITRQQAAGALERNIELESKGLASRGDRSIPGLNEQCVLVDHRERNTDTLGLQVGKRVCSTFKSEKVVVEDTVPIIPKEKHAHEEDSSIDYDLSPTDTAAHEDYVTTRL

O=S(=O)(NCC1NCCc2ccccc21)c1ccccc1 (configuration not stated)
inactive: outcome [1] | outcome [2] | outcome [3] | outcome [4] | outcome [5] | outcome [6] | outcome [7] | outcome [8] | outcome [9] | outcome [10] | outcome [11] | outcome [12] | outcome [13] | outcome [14] | outcome [15] | outcome [16] | outcome [17]

COc1ccc(/C=C(\C#N)C(=O)N2CCOCC2)cc1Br
active: potentiation [4] 17% | potentiation [15] 20.4%
inactive: outcome [1] | outcome [2] | outcome [3] | outcome [5] | outcome [6] | outcome [7] | outcome [8] | outcome [9] | outcome [10] | outcome [11] | outcome [12] | outcome [13] | outcome [14] | outcome [16] | outcome [17]

CCOCCCNCc1ccc(OCc2ccccc2Cl)cc1
inactive: outcome [1] | outcome [2] | outcome [3] | outcome [4] | outcome [5] | outcome [6] | outcome [7] | outcome [8] | outcome [9] | outcome [10] | outcome [11] | outcome [12] | outcome [13] | outcome [14] | outcome [15] | outcome [16] | outcome [17]

COc1ccccc1C(=O)NNC1=C(C(=O)C(F)(F)F)CCC1
inactive: outcome [2] | outcome [3] | outcome [4] | outcome [5] | outcome [6] | outcome [7] | outcome [8] | outcome [9] | outcome [10] | outcome [11] | outcome [12] | outcome [14] | outcome [15] | outcome [16] | outcome [17]
active: activation [1] 58% | activation [13] 11%

CCOC(=O)C1=C(CNCCc2ccc(Cl)cc2)NC(=O)NC1c1cccc([N+](=O)[O-])c1 (configuration not stated)
inactive: outcome [1] | outcome [2] | outcome [3] | outcome [4] | outcome [5] | outcome [6] | outcome [7] | outcome [8] | outcome [9] | outcome [10] | outcome [11] | outcome [12] | outcome [13] | outcome [14] | outcome [15] | outcome [16] | outcome [17]

O=C(/C=C/c1ccc(Cl)cc1)N(Cc1ccccc1)C1CCS(=O)(=O)C1 (configuration not stated)
inactive: outcome [1] | outcome [2] | outcome [3] | outcome [4] | outcome [5] | outcome [6] | outcome [7] | outcome [8] | outcome [9] | outcome [10] | outcome [11] | outcome [12] | outcome [13] | outcome [14] | outcome [16] | outcome [17]
active: potentiation [15] 15.5%

COc1ccc(Cc2noc(CN(C)CC3CCN(Cc4ccccc4)CC3)n2)cc1OC
inactive: outcome [1] | outcome [2] | outcome [3] | outcome [4] | outcome [5] | outcome [6] | outcome [7] | outcome [8] | outcome [9] | outcome [10] | outcome [11] | outcome [12] | outcome [13] | outcome [14] | outcome [15] | outcome [16] | outcome [17]

O=C(O)c1ccc(NC(=O)c2cn(-c3ccccc3)nc2-c2ccc(Br)cc2)cc1
inactive: outcome [1] | outcome [2] | outcome [3] | outcome [4] | outcome [5] | outcome [6] | outcome [7] | outcome [8] | outcome [9] | outcome [10] | outcome [11] | outcome [12] | outcome [13] | outcome [14] | outcome [15] | outcome [16] | outcome [17]

CCCc1ccc(OCc2ccc(C(=O)N3CCCC3)o2)cc1
inactive: outcome [1] | outcome [2] | outcome [3] | outcome [5] | outcome [6] | outcome [7] | outcome [8] | outcome [9] | outcome [10] | outcome [11] | outcome [12] | outcome [13] | outcome [14] | outcome [16] | outcome [17]
active: potentiation [4] 23% | potentiation [15] 31.2%

O=C(Nc1cnn(C23CC4CC(CC(C4)C2)C3)c1)c1cnn2cccnc12
inactive: outcome [1] | outcome [2] | outcome [5] | outcome [6] | outcome [7] | outcome [8] | outcome [9] | outcome [10] | outcome [11] | outcome [12] | outcome [13] | outcome [14] | outcome [16] | outcome [17]
active: potentiation [3] 27% | potentiation [4] 61% | potentiation [15] 71.9%

CSc1ccc(/C=N\NC(=O)CC(=O)NC(C)C)cc1
inactive: outcome [1] | outcome [2] | outcome [3] | outcome [4] | outcome [5] | outcome [6] | outcome [7] | outcome [8] | outcome [9] | outcome [10] | outcome [11] | outcome [12] | outcome [13] | outcome [14] | outcome [15] | outcome [16] | outcome [17]

CC(=O)Nc1ccc(CN2CCCC(CO)(Cc3ccccc3C)C2)cc1 (configuration not stated)
inactive: outcome [1] | outcome [2] | outcome [3] | outcome [4] | outcome [5] | outcome [6] | outcome [7] | outcome [8] | outcome [9] | outcome [10] | outcome [11] | outcome [12] | outcome [13] | outcome [14] | outcome [15] | outcome [16] | outcome [17]

c1ccc(C2(CN3CCNC[C@H]3Cc3cccc4ccccc34)CC2)cc1
active: activation [1] 161% | activation [13] 5.82%
inactive: outcome [2] | outcome [3] | outcome [4] | outcome [5] | outcome [6] | outcome [7] | outcome [8] | outcome [9] | outcome [10] | outcome [11] | outcome [12] | outcome [14] | outcome [15] | outcome [16] | outcome [17]

COc1ccc(C(=O)c2no[n+]([O-])c2C(=O)c2ccc(OC)cc2)cc1
inactive: outcome [1] | outcome [2] | outcome [5] | outcome [6] | outcome [7] | outcome [8] | outcome [9] | outcome [10] | outcome [11] | outcome [12] | outcome [13] | outcome [14] | outcome [16] | outcome [17]
active: potentiation [3] 9% | potentiation [4] 50% | potentiation [15] 51.2%

C/C(=N/OCO/N=C(/C)c1ccc(F)cc1)c1ccc(F)cc1
inactive: outcome [1] | outcome [2] | outcome [3] | outcome [4] | outcome [5] | outcome [6] | outcome [7] | outcome [8] | outcome [9] | outcome [10] | outcome [11] | outcome [12] | outcome [13] | outcome [14] | outcome [15] | outcome [16] | outcome [17]

COc1ccc(C(=O)CCC(=O)Nc2cccc(Cl)c2)cc1
active: potentiation [4] 10% | potentiation [15] 22.1%
inactive: outcome [1] | outcome [2] | outcome [3] | outcome [5] | outcome [6] | outcome [7] | outcome [8] | outcome [9] | outcome [10] | outcome [11] | outcome [12] | outcome [13] | outcome [14] | outcome [16] | outcome [17]
